Bioassay records (PubChem BioAssay)
The list is not random: actives were taken first. Their share in the collection is about 21%.
NS1 function inh: qHTS Assay for Inhibitors of Influenza NS1 Protein Function; Potency, µM (titrated, usually from 46.1 µM); 0.4% of 270,000 active; further: actives are rising curves; nearly all actives have a fitted effect of over 50% in size
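Growth recovery, yeast-based: influenza A NS1 expressed in S. cerevisiae causes slow growth, and suppressors are detected by OD600. The parent strain without NS1 is used as positive control.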
Shiga toxin inh: A qHTS for Small Molecule Inhibitors of Shiga Toxin; Vero cells, Shiga toxin protein synthesis inhibition reporter; AID 2315, 2010; 9.2% of 290,000 active; inhibition, % at 38.7 µM; in the data active means inhibition mostly above about 28%, no sharp cut-off; inactive means mostly below about 43%
CHX counter: Cycloheximide Counterscreen for Small Molecule Inhibitors of Shiga Toxin; AID 2314, 2010; max response, %; 12% of 300,000 active; cell reporter, cycloheximide protein synthesis inhibition counterscreen; in the data active means max response mostly above about 13%, no sharp cut-off; inactive means mostly below about 14%; further: read at 38.3 µM for the half of the compounds with a filed dose
Pf growth 48h: Primary qHTS for delayed death inhibitors of the malarial parasite plastid, 48 hour incubation; Potency, µM (titrated, usually from 28.7 µM), usual class: inhibitors; P. falciparum luciferase growth in erythrocytes, 48 h; 5.9% of 310,000 active; active means well fitted inhibition curve with a large enough effect; inconclusive means small, poorly fitted or top-dose-only effect, or another doubt; inactive means no such curve, though single readings can be large or run the other way
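Growth was read as firefly luciferase luminescence after a 48 h, 37 C, 5% CO2 exposure of compounds to reporter-bearing P. falciparum cultures (0.1% parasitemia, 2% hematocrit final) in Albumax-supplemented RPMI 1640.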
Pf growth 96h: Primary qHTS for delayed death inhibitors of the malarial parasite plastid, 96 hour incubation; P. falciparum luciferase reporter growth, 96 h; Potency, µM (highest dose often 28.7 µM), actives largely listed as inhibitors; 6.9% of 320,000 active; AID 504834, 2011; active means well fitted inhibition curve with a large enough effect; inconclusive means small, poorly fitted or top-dose-only effect, or another doubt; inactive means no such curve, though single readings can be large or run the other way
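Luminescence readout: decreased luciferase signal marks inhibited growth of reporter-expressing P. falciparum in infected red cells (2% hematocrit, 0.05% parasitemia final), exposed to compound two generations (96 h, 37 C, 5% CO2).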
SARS PLpro yeast: qHTS of Yeast-based Assay for SARS-CoV PLP; S. cerevisiae expressing SARS-CoV PLpro, growth rescue; Potency, µM (top dose mostly 32.9 µM), most hits filed as activators; 0.19% of 330,000 active; AID 485353, 2010; further: nearly all actives have a fitted effect of over 55% in size
Of the large screens only hits and unclear results are named; the others gave an inactive call. Unless noted, the call rests on the fitted dose curve.

Cc1cccc(C)c1-n1nnnc1C(C)(C)N1CCN(N=O)CC1	Pf growth 96h inconclusive
CCN(C(=O)Cn1c(=O)oc2ccccc21)c1ccc(C)c(C)c1	Pf growth 48h inconclusive
O=C(N/N=C/c1cccnc1)c1ccccc1OCc1cccc(Br)c1	Pf growth 48h inconclusive (no result: NS1 function inh)
CCn1cc(C(=O)O)c(=O)c2cc(S(=O)(=O)N(C)C)ccc21	none
Cc1onc(-c2ccccc2Cl)c1C(=O)N(C)Cc1ccccc1	none
CC(C)NC(=S)N1CCN(c2ncccn2)CC1	none
COc1ccc(-c2oc3ccccc3c(=O)c2OC(C)=O)cc1	Shiga toxin inh 68, CHX counter 34, Pf growth 48h inconclusive, Pf growth 96h inconclusive (no result: NS1 function inh)
Fc1ccc(COc2ccccc2CNCc2ccncc2)cc1	Pf growth 48h inconclusive, Pf growth 96h inconclusive
CCc1cccc(C)c1NC(=O)CSc1nc2ccncc2[nH]1	none
O=C(O)COc1c(-c2ccco2)oc2ccccc2c1=O	none (no result: NS1 function inh)
O=C(Nc1nnc(C2CC2)s1)c1cccc(S(=O)(=O)N2CC(c3ccccc3)CC2=O)c1 (stereo unspecified)	Pf growth 96h inconclusive (no result: Pf growth 48h)
COc1ccc(OC)c(C(=O)N/N=C/c2ccccn2)c1	Shiga toxin inh 76, CHX counter 30
COc1ccc(C(O)c2ccccc2OP(=O)(N(C)C)N(C)C)cc1 (stereo unspecified)	none
CCc1ccccc1NC(=O)c1ccc(NCCc2ccccc2)c([N+](=O)[O-])c1	Pf growth 48h inconclusive
Cc1ccc(C)c(NC(=O)c2cc[n+](C)cc2)c1	none
COc1ccc(C2(C(=O)c3ccccc3)C(=O)c3ccccc3C2=O)cc1	CHX counter 14, Pf growth 48h inconclusive
O=C(O)C1C2C=CC(C2)C1C(=O)NCCCn1ccnc1 (stereo unspecified)	none (no result: Pf growth 96h)
CCn1cc(C(=O)O)c(=O)c2cc(Br)ccc21	Pf growth 48h 2.6µM (no result: Pf growth 96h)
Cc1c(NC(=O)c2ccc3nsnc3c2)cccc1[N+](=O)[O-]	none
O=C(N/N=C/c1ccncc1)c1cc(Br)ccc1OCc1ccccc1	Pf growth 48h inconclusive, Pf growth 96h 2.9µM
C#CCOCCOCCOCCNc1nc(N2CCN(C(=O)[C@H](C)n3cc(CCCN=C(N)N)nn3)CC2)nc(N2CCN(C(=O)[C@H](C)n3cc(CCCN=C(N)N)nn3)CC2)n1	Pf growth 48h inconclusive, Pf growth 96h 0.74µM
Brc1ccc(OCc2ccccc2)c(CNCc2ccncc2)c1	Pf growth 48h 9.3µM, Pf growth 96h 0.41µM
COc1ccc(C(O)c2cc(OC)ccc2OP(=O)(N(C)C)N(C)C)cc1 (stereo unspecified)	Pf growth 48h 10µM, Pf growth 96h 5.2µM
COc1ccc(-c2c(C#CC(C)(C)O)c3ccccc3n2C)cc1	none (no result: NS1 function inh, Shiga toxin inh, CHX counter, Pf growth 48h, Pf growth 96h)
c1ccc(CCOn2ccnc2)cc1	none
COc1ccc(C(=O)Nc2ccccc2C(=O)N/N=C/c2ccccn2)cc1OC	Shiga toxin inh 45, CHX counter 34, Pf growth 48h 4.1µM, Pf growth 96h 12µM
O=C(NC(=S)Nc1cccc2[nH]ncc12)c1ccccc1	Shiga toxin inh 58, CHX counter 36 (no result: NS1 function inh)
Cc1cc(C(=O)Nc2cccc([N+](=O)[O-])c2C)cs1	CHX counter 26
COc1ccc(C(=O)c2ccc(CC#N)s2)cc1	Shiga toxin inh 68, CHX counter 24
C#CCOCCOCCOCCNc1nc(N2CCN(C(=O)Cn3cc(CCCN=C(N)N)nn3)CC2)nc(N2CCN(C(=O)[C@H]([C@@H](C)CC)n3cc(CCCCN)nn3)CC2)n1	Pf growth 48h inconclusive, Pf growth 96h inconclusive (no result: NS1 function inh, Shiga toxin inh, CHX counter)
CC(C)(C)c1ccc(NC(=O)c2ccccc2)c([N+](=O)[O-])c1	Shiga toxin inh 122, CHX counter 35, Pf growth 96h inconclusive (no result: NS1 function inh)
COc1ccc(C(=O)N/N=C/c2ccccn2)cc1OC	Pf growth 48h inconclusive, Pf growth 96h inconclusive (no result: NS1 function inh)
C#CCOCCOCCOCCNc1nc(N2CCN(C(=O)[C@H]([C@@H](C)CC)n3cc(CCCN=C(N)N)nn3)CC2)nc(N2CCN(C(=O)[C@H](C)n3cc(CCCN=C(N)N)nn3)CC2)n1	Pf growth 48h inconclusive, Pf growth 96h 0.17µM
O=C(NNC1CC(=O)N(c2ccccc2)C1=O)c1ccc(COc2ccccc2Cl)o1 (stereo unspecified)	none
CCC(C)(c1nnnn1-c1c(C)cccc1C)N(N=O)c1cccc(C(F)(F)F)c1 (stereo unspecified)	Pf growth 48h 12µM, Pf growth 96h inconclusive
COc1ccc(C(=O)/C=C2/C(=O)Nc3ccccc32)cc1	Shiga toxin inh 58, CHX counter 21
COc1ccc(-c2oc3ccccc3c(=O)c2OCC(=O)O)cc1	Pf growth 96h inconclusive
CCOc1ccccc1OCC(=O)OCC(=O)c1c(C)[nH]c2ccccc12	Pf growth 48h inconclusive, Pf growth 96h inconclusive (no result: NS1 function inh, Shiga toxin inh, CHX counter)
CCOc1ccc(Br)cc1C(=O)N/N=C/c1ccccn1	Pf growth 48h 9.3µM, Pf growth 96h inconclusive
C#CCOCCOCCOCCNc1nc(N2CCOCC2)nc(N2CCN(C(=O)[C@H](C)n3cc(CCCN=C(N)N)nn3)CC2)n1	none
O=C(NC(=S)Nc1ccccc1[N+](=O)[O-])c1ccccc1	Shiga toxin inh 96, CHX counter 45
CCc1ccc(C(=O)C(C)OC(=O)c2cccc(S(=O)(=O)N3CCOCC3)c2)cc1 (stereo unspecified)	Pf growth 48h inconclusive (no result: NS1 function inh, Shiga toxin inh, CHX counter)
CCOC(=O)c1cn(CC)c2ccc(S(=O)(=O)N3CC(C)CC(C)C3)cc2c1=O (stereo unspecified)	none
Cc1c(NC(=O)c2ccc(C(C)(C)C)cc2)cccc1[N+](=O)[O-]	CHX counter 27
CCc1cc(C(=O)c2ccc(OC)cc2)c(N)s1	none
CC(=C\c1ccccc1)/C=C1/SC(=S)N(C(C(=O)O)C(C)C)C1=O (stereo unspecified)	none (no result: NS1 function inh)
O=C(CCc1ccccc1)NC(=S)Nc1ccccc1[N+](=O)[O-]	Pf growth 96h inconclusive
CC(C)C[C@H](NC(=O)[C@@H]1CCCN1C(=O)[C@H](CO)NC(=O)[C@H](Cc1ccccc1)NC(=O)CNC(=O)[C@@H]1CCCN1C(=O)[C@@H]1CCCN1C(=O)[C@@H](N)CCCN=C(N)N)C(=O)O	none (no result: NS1 function inh, Pf growth 48h, Pf growth 96h, SARS PLpro yeast)
COc1ccc(C(=O)/C=C2/C(=O)Nc3ccccc32)cc1OC	Pf growth 48h inconclusive
CC(=O)Oc1c(-c2ccc(Br)o2)oc2ccccc2c1=O	CHX counter 13, Pf growth 48h inconclusive
CNC(=S)Nc1cccc2[nH]ncc12	none
CCOC(=O)c1cn(CC)c2ccc(Br)cc2c1=O	Pf growth 48h 5.2µM, Pf growth 96h 12µM
COc1ccc(-c2oc3ccccc3c2C#CC(C)(C)O)cc1	Pf growth 48h inconclusive, Pf growth 96h 1.9µM (no result: NS1 function inh, Shiga toxin inh, CHX counter)
COc1ccc(C(=O)c2ccsc2N)cc1	Shiga toxin inh 51, CHX counter 28
CC(=O)N1CCc2cc(S(=O)(=O)NCCCN3CCC(C)CC3)ccc21	Pf growth 96h inconclusive
